From PubChem BioAssay (Tox21)
Results filed as inconclusive are left out. The source made the active and inactive calls. Unless noted, calls come from the whole dose curve.

Columns and labels:
[1] = Nuclear factor erythroid 2-related factor 2/antioxidant responsive element (Nrf2/ARE) small molecule agonists: qHTS cell viability counter screen in human keratinocytes (AID 1919968; active = well fitted curve in the direction sought with a large enough effect in the repeat runs; an effect the other way counts as inactive or inconclusive; note: nearly all actives have a fitted effect of over 55% in size; note: potency is the fitted concentration of half-maximal effect)
In short: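 HaCaT ARE reporter line, 1,500 cells/well; 5 h settle, 37 C/5% CO2; cpd in DMSO pinned; 23 h exposure; CellTiter-Fluor, 1 h; fluorescence.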

[2] = target: Gonadotropin-releasing hormone receptor (Homo sapiens) (UniProt P30968); assay: Human gonadotropin-releasing hormone receptor (GnRHR) small molecule agonists, calcium flux assay in GnRHR-HEK293 cells (AID 1920063); note: nearly all actives have a fitted effect of over 35% in size
In short: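 GnRHR-HEK293, 1500 cells/well, 18 h 37 C/5% CO2; Ca dye 1 h 37 C; cpd pinned (DMSO), agonist mode; kinetic FL 480/540, 3 min, 1 s reads; 15 conc, n=3.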

[3] = target: KiSS-1 receptor (Homo sapiens) (UniProt Q969F8); assay: Human kisspeptin (KISS1R) small molecule agonists, calcium flux assay in KISS1R-HEK293 cells (AID 1920064; active = well fitted curve in the direction sought with a large enough effect in the repeat runs; an effect the other way counts as inactive or inconclusive)
In short: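 Stable human KISS1R HEK293 line; 18 h plating, 37 C/5% CO2; calcium dye 1 h 37 C; compound pin transfer; kinetic fluorescence Ex/Em 480/540, 3 min.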

[4] = G protein-coupled receptor (GPCR) small molecule agonists, calcium flux assay: HEK293 wild type cell line counter screen (AID 1920065)
In short: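 Kinetic fluorescence at Ex/Em 480/540, recorded every second over 3 min, served as the read-out after compound addition. Each compound was tested at 15 concentrations in triplicate on cells pre-loaded with calcium dye for 1 h.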

[5] = p53 small molecule agonists, cell-based qHTS assay with human liver microsomes (AID 1963577)
In short: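 p53RE-bla cells, 4,000/well, compound added after 5 h, with human liver microsomes 0.5 mg/mL and NADPH 0.5 mg/mL final; 16 h at 37 C, then LiveBLAzer 2 h RT, fluorescence.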

[6] = p53 small molecule agonists, cell-based qHTS assay with rat liver microsomes (AID 1963578)
In short: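 p53RE-bla cells, 4,000/well, pre-incubated 5 h, then given compounds plus rat liver microsomes (0.5 mg/mL final) and NADPH (0.5 mg/mL final). Incubation 16 h at 37 C; beta-lactamase reporter read by LiveBLAzer fluorescence after 2 h at room temperature.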

[7] = p53 small molecule agonists, cell-based qHTS assay with human liver microsomes: qHTS cell viability counter screen (AID 1963579); note: nearly all actives have a fitted effect of over 45% in size; note: potency is the fitted concentration of half-maximal effect
In short: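 p53RE-bla cells, 4,000/well, dosed 5 hours after plating, with human liver microsomes (0.5 mg/mL final) plus NADPH (0.5 mg/mL final), 16 hours at 37 C. Viability read as CellTiter-Glo luminescence after 30 min at room temperature.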

[8] = p53 small molecule agonists, cell-based qHTS assay with rat liver microsomes: qHTS cell viability counter screen (AID 1963580); note: nearly all actives have a fitted effect of over 45% in size
In short: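 In HCT-116 cells carrying a p53 response element-bla reporter, compounds were metabolically activated in situ by rat liver microsomes with NADPH over 16 h. Cell ATP content then served as the cytotoxicity measure.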

[9] = p53 small molecule agonists, cell-based qHTS assay: qHTS cell viability counter screen (AID 1963581); note: nearly all actives have a fitted effect of over 45% in size
In short: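 HCT-116 p53RE-bla cells, 4,000/well, plated 5 h before compound pin transfer; 16 h at 37 C; bla substrate 2 h RT; then CellTiter-Glo, 30 min RT, luminescence.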

[10] = p53 small molecule agonists, cell-based qHTS assay (AID 1963582; active = well fitted activation curve with a large enough effect in the signal ratio in the repeat runs, not every such curve was filed as active; the % refers to the signal ratio)
In short: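 Reporter line: p53RE-bla. Pre-incubation 5 h, 37 C, 5% CO2; compound (DMSO, pin tool) 16 h, 37 C; B/G FRET substrate 2 h RT; fluorescence intensity read.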

[11] = target: 5-hydroxytryptamine receptor 2A (Homo sapiens) (UniProt P28223); assay: 5-hydroxytryptamine receptor 2A (HTR2A) small molecule antagonists, cell-based qHTS assay (AID 1963586); note: nearly all actives have a fitted effect of over 45% in size
In short: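 Antagonist-mode intracellular calcium assay: DOI (4 nM) added after 5 min compound pre-incubation at room temperature to dye-loaded HTR2A-CHO cells. Fluorescence followed for 3 min, sampled every second.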

[12] = target: 5-hydroxytryptamine receptor 2A (Homo sapiens) (UniProt P28223); assay: 5-hydroxytryptamine receptor 2A (HTR2A) small molecule agonists, cell-based qHTS assay (AID 1963587); note: nearly all actives have a fitted effect of over 30% in size
In short: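 HTR2A-CHO cells, plated 18 h at 37 C/5% CO2, dye-loaded 1 h at 37 C; compounds in DMSO added by pin tool (agonist mode). Intracellular calcium flux read as kinetic fluorescence on FDSS over 2 min at 1 s intervals.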

[13] = target: Muscarinic acetylcholine receptor M1 (Homo sapiens) (UniProt P11229); assay: Cholinergic receptor muscarinic 1 (CHRM1) small molecule antagonists, cell-based qHTS assay (AID 1963588); note: nearly all actives have a fitted effect of over 40% in size
In short: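 CHRM1-CHO calcium-flux assay, antagonist mode. Cells were seeded 18 h, dye-loaded 1 h at 37 C and given compound for 5 min at RT, then acetylcholine was added at 50nM. FDSS fluorescence was read 3 min; 15 concentrations, three runs.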

[14] = target: Muscarinic acetylcholine receptor M1 (Homo sapiens) (UniProt P11229); assay: Cholinergic receptor muscarinic 1 (CHRM1) small molecule agonists, cell-based qHTS assay (AID 1963589); note: nearly all actives have a fitted effect of over 35% in size
In short: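 Human M1 in stable CHO line; 18 h plating, 1 h dye load 37 C; cpd added (agonist mode); Ca2+ fluorescence kinetic read, 1 s intervals; 15 conc, 3 runs.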

[15] = cAMP Responsive Elements (CRE) small molecule agonists, cell-based qHTS assay (AID 1963590)
In short: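 HEK 293T CRE-bla, 2,000 cells/well, 18 h preincubation 37 C/5% CO2; cpds (DMSO) pinned, 3 h; LiveBLAzer B/G FRET substrate, 2 h RT.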

[16] = cAMP Responsive Elements (CRE) small molecule antagonists, cell-based qHTS assay (AID 1963591; active = well fitted inhibition curve with a large enough effect in the signal ratio in the repeat runs, not every such curve was filed as active; the % refers to the signal ratio)
In short: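 Beta-lactamase reporter read by FRET substrate (LiveBLAzer B/G) after 2 h at room temperature. CRE-bla HEK293T cells had received compound plus 0.25 uM (final) NKH477 for 3 h at 37 °C.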

[17] = target: Beta-2 adrenergic receptor (Homo sapiens) (UniProt P07550); assay: Adrenergic beta2 receptor (ADRB2) small molecule antagonists, cell-based qHTS assay (AID 1963592); note: series mostly up to about 92 µM; nearly all actives have a fitted effect of over 50% in size
In short: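 Cells (CHO, stable ADRB2 overexpression) incubated 18-20hr at 37C; compounds added from DMSO; agonist mix (1nM isoproterenol, 100uM IBMX, 25uM Ro-20-1724) added; 0.5hr RT; d2-cAMP and anti-cAMP-cryptate added; 1hr RT; 665/615 nm read.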

[18] = target: D(2) dopamine receptor (Homo sapiens) (UniProt P14416); assay: Dopamine D2 receptor (DRD2) small molecule agonists, cell-based qHTS assay (AID 1963594); note: nearly all actives have a fitted effect of over 35% in size
In short: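 HEK293 cells stably expressing DRD2 were cultured 24 h at 37 C, then given Ro20-1724 (0.1 mM final) and compounds for 10 min at room temperature. NKH477 (200nM) was then added for 30 min. cAMP was read by HTRF.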

[19] = target: D(2) dopamine receptor (Homo sapiens) (UniProt P14416); assay: Dopamine D2 receptor (DRD2) small molecule antagonists, cell-based qHTS assay (AID 1963595; active = well fitted inhibition curve with a large enough effect in the signal ratio in the repeat runs, with a control signal flat; the % refers to the signal ratio)
In short: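 Stable D2 receptor HEK293 line, 24 h after seeding. Compound preincubated 10 min, then quinpirole (12 nM) with forskolin analogue NKH477 (200 nM), 30 min, room temperature. Detection by time-resolved FRET of cAMP.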

[20] = target: Beta-2 adrenergic receptor (Homo sapiens) (UniProt P07550); assay: Adrenergic beta2 receptor (ADRB2) small molecule agonists, cell-based qHTS assay (AID 1963593);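 note: CHO cells stably overexpressing human ADRB2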
In short: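 CHO cells stably over-expressing ADRB2 were plated overnight at 37C, then dosed with compounds plus a stimulation mix containing 100uM IBMX and 25uM Ro-20-1724 for 0.5hr at room temperature. cAMP was measured by HTRF competition, 1hr.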

Measured: Potency

Chain of D(2) dopamine receptor (Homo sapiens) (P14416 whole entry, looked up): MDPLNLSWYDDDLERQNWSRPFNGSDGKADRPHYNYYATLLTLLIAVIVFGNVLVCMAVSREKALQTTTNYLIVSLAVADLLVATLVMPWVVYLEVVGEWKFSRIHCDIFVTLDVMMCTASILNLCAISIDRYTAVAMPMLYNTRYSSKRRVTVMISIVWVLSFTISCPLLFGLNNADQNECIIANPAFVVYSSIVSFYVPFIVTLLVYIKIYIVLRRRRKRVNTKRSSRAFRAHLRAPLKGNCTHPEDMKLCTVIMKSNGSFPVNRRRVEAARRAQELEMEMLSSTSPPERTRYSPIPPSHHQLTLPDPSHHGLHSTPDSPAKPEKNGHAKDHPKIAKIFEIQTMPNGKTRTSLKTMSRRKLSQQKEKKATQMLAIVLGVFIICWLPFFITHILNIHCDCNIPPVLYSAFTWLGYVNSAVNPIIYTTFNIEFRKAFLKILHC
Chain of Gonadotropin-releasing hormone receptor (Homo sapiens) (P30968 whole entry, looked up): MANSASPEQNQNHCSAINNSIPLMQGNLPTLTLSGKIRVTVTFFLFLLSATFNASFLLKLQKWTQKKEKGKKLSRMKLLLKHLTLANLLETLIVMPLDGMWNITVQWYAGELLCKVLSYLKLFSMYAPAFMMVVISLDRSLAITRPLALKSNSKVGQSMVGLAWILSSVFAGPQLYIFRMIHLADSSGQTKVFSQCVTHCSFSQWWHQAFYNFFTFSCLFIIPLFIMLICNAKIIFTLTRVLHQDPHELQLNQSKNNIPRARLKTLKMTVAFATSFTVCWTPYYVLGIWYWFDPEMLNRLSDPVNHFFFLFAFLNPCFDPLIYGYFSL
Chain of Muscarinic acetylcholine receptor M1 (Homo sapiens) (P11229 whole entry, looked up): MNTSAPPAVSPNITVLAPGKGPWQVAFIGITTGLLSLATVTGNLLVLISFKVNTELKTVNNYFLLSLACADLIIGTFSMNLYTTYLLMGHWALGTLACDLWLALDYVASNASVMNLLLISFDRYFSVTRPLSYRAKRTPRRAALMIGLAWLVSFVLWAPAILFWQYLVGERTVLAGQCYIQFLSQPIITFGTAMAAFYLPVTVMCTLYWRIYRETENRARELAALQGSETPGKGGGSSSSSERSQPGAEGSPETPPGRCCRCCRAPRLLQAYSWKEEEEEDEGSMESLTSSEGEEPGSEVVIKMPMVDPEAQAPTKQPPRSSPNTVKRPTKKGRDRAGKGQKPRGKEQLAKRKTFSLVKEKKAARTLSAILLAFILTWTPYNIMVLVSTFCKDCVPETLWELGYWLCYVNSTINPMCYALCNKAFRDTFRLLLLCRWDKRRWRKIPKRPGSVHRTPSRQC
Chain of 5-hydroxytryptamine receptor 2A (Homo sapiens) (P28223 whole entry, looked up): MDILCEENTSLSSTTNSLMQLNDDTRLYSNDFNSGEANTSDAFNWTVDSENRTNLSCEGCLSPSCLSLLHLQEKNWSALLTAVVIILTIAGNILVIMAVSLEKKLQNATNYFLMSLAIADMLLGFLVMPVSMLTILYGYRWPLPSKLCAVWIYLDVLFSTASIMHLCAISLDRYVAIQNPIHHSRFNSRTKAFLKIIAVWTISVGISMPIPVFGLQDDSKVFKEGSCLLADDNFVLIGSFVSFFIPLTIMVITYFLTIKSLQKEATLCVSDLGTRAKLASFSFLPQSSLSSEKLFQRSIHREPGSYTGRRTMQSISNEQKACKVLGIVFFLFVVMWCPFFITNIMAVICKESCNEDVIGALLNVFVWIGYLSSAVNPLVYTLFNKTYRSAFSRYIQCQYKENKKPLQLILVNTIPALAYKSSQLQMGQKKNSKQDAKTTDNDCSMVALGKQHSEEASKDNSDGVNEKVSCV
Chain of KiSS-1 receptor (Homo sapiens) (Q969F8 whole entry, looked up): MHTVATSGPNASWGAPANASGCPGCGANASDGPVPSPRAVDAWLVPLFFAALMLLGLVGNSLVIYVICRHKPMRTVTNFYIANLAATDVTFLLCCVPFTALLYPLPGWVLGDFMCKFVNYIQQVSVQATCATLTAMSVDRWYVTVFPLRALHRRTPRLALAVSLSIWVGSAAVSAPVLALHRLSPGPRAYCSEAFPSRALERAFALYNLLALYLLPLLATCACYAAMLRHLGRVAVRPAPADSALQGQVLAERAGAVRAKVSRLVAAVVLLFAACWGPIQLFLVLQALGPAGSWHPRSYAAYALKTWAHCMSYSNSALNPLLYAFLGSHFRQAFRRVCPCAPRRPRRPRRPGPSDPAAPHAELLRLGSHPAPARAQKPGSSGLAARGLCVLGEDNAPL
Chain of Beta-2 adrenergic receptor (Homo sapiens) (P07550 whole entry, looked up): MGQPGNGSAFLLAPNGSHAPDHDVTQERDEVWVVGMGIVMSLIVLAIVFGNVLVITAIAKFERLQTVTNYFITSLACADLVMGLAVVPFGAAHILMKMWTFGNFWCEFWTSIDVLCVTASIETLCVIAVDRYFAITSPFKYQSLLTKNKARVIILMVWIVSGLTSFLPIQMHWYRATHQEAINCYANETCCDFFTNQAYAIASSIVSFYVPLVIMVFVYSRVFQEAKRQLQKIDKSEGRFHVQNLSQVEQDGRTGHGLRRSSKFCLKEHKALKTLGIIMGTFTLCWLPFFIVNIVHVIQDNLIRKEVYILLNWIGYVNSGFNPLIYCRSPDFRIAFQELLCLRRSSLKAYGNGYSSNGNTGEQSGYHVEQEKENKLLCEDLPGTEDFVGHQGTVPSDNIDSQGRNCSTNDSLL

CN1CCN(C)CC1
not listed: [20]
inactive: all other assays above

Cc1ccc([N+](=O)[O-])cc1Cl
not listed: [20]
inactive: all other assays above

Cc1c(C(=O)O)cccc1[N+](=O)[O-]
active: [7] 23.3 µM
not listed: [20]
inactive: all other assays above

C[C@@]12CCC[C@H]1[C@@H]1CC[C@H]3C[C@@H](O)CC[C@]3(C)[C@H]1CC2
not listed: [17]
inactive: all other assays above

CCCOCC(C)OCC(C)O (configuration not stated)
not listed: [18] | [20]
inactive: all other assays above

N#CCCOCCC#N
not listed: [20]
inactive: all other assays above

O=C(CS(=O)Cc1ccco1)NC/C=C\COc1cc(CN2CCCCC2)ccn1 (configuration not stated)
not listed: [20]
inactive: all other assays above

CCN(Cc1cccc(S(=O)(=O)O)c1)c1ccc(C(=C2C=CC(=[N+](CC)Cc3cccc(S(=O)(=O)[O-])c3)C=C2)c2ccccc2)cc1
not listed: [16] | [20]
inactive: all other assays above

CC(C)(c1ccc(Oc2ccc(N)cc2)cc1)c1ccc(Oc2ccc(N)cc2)cc1
active: [1] 38.6 µM
not listed: [16] | [17] | [20]
inactive: all other assays above

CCN(CC)c1ccc(N=Nc2ccccc2)cc1
not listed: [13] | [15] | [16] | [19]
inactive: all other assays above

CCCCCCC1CCC(=O)O1 (configuration not stated)
not listed: [12] | [15] | [20]
inactive: all other assays above

CCOC(=O)CC(=O)C(=O)OCC
not listed: [10] | [17] | [20]
inactive: all other assays above
